Screens: PubChem, National Center for Advancing Translational Sciences (NCATS)
Peg3 imprint = inducers of genomic imprint erasure in mouse ES cells | mouse ES Peg3-LacZ reporter, beta-gal luminescence, 40 h | Potency, µM (doses to about 60.7 µM), for inactives: top-dose activity change, positive = activation, most hits filed as activators | actives 0.02% (n = 110,000)
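Each well holds 300 Peg3LacZ-Neo (maternal) female ES cells incubated 40 h at 37C, 5% CO2. LacZ is measured by BetaGlo luminescence, with AC50 and maximum efficacy derived from dose-response curves.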
p53ts 32C kill = cytotoxicity in p53ts cells at permissive temperature; H1299-p53A138V at 32C, ATP luminescence viability, 24 h; Potency, µM (highest dose often 46.1 µM), for the others: at the top dose activity change, negative = cytotoxicity, hits mostly cytotoxic; actives 0.93% (n = 130,000); AID 924;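 note: 0% = DMSO and -100% = full killing by reference compound; nearly all actives have a fitted effect of over 55% in size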
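Cells: H1299 p53ts (A138V), 600/well, pre-incubated 16–30 h at 37C. Cpd up to 46 uM, 24 h, 32C. Readout: ATPlite luminescence, 20 min RT. Normalization: DMSO vs tamoxifen 100 uM. AC50 by Hill equation.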
IkB sig inh = IkB pathway inhibition in ABC-DLBCL cells. actives 0.04% (n = 110,000). Potency, µM (doses to about 57.1 µM), for the others: at the highest dose IkBa stabilization activation. ABC-DLBCL IkBa-CBG/CBR dual luciferase ratio, 4 h; response scale: scaled: untreated 0%, proteasome inhibitor 100%; active = well fitted curve in the direction sought with a large enough effect in the signal ratio, not every such curve was filed as active; inconclusive = small, poorly fitted or top-dose-only effect, or a change in a side signal; the % refers to the signal ratio;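 note: the direction sought is a rising ratio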
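In this assay, an IκBα–CBG68 fusion accumulates when IKK-driven degradation is blocked; native CBR normalizes for cell number. OCI-Ly3 cells were treated 4 h with compound and doxycycline, then green and red light read after Chroma-Glo addition.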
p53ts 39C tox = kills p53ts cells at the nonpermissive temperature. actives 1.5% (n = 130,000). H1299-p53A138V viability at 39C, ATP luminescence, 24 h. Potency, µM (series often up to 46.1 µM), inactives show at the highest dose activity change, negative = cell killing, actives largely listed as cytotoxic; note: % is set by controls: 0 for no effect and ±100 for the full control effect; nearly all actives have a fitted effect of over 55% in size
Numbers without * were called inactive; u = inconclusive; x = no result given; ! = not active in a repeat; [ ] = dose if it differs, or a comment. Shown are actives, neighbours in structure and some others; about 1.7% of the full set was active somewhere. Unless noted, calls come from the whole dose curve; as a rule, active = well fitted curve in the direction sought with a large enough effect; inconclusive = small, poorly fitted or top-dose-only effect, or another doubt; inactive = no such curve, though single readings can be large; an effect the other way counts as inactive or inconclusive. Potency is the fitted concentration of half-maximal effect.

SMILES	Peg3 imprint	p53ts 32C kill	IkB sig inh	p53ts 39C tox
Cc1ccccc1Nc1nn2c(=O)c3ccc(C(=O)NCc4cccs4)cc3nc2s1	5%[10.9 µM]	-15%	u	-8%
CC(C)Oc1ccc(C(=O)Nc2nnc(SCC(=O)N3CCOCC3)s2)cc1	x	0.63µM*	x	0.5µM*
CCc1nnc(NC(=O)c2nc(S(=O)(=O)Cc3cccc(C)c3)ncc2Cl)s1	-25%[10.9 µM]	u	5%	5µM*
O=C(Cn1c(=O)n(Cc2ccccc2)c(=O)c2sc3ccccc3c21)Nc1ccc(F)cc1	-13%[10.9 µM]	u	u	10µM*
OCC1OC(/C=C\c2ccccc2)C=CC1Oc1ccc2c(c1)OCO2 (configuration not stated)	x	-7%[9.22 µM]	x	u
Cn1c(=O)c(-c2ccc(Cl)cc2)nc2cnc(N3CCOCC3)nc21	-5%	-5%	0%[11.4 µM]	1%
Oc1cccc2ccc(SSc3ccc4cccc(O)c4n3)nc12	-3%[10.9 µM]	4%[9.22 µM]	0%[11.4 µM]	-2%[9.22 µM]
Cc1nnc(SCC(=O)Nc2nsc(-c3ccccc3)n2)s1	-5%	13%	2%	11%
CCS(=O)(=O)Nc1cc(-c2cn3ccc(C)cc3n2)ccc1C	-11%[10.9 µM]	u	-1%	13µM*
O=C(NCCN1CCOCC1)c1ccc(-n2c(=O)c(=O)[nH]c3ccccc32)cc1	x	7%	x	1%
CCCCOC(=O)Nc1ccc(C(=O)OCCC)cc1	-18%	1%	6%	1%
CNc1nc(-c2cccc(C#N)c2)nc2ccccc12	1.3µM*	6%	-3%[11.4 µM]	-8%
O=C(Cn1c(=O)n(Cc2ccccc2)c(=O)c2sc3ccccc3c21)Nc1ccccc1	-17%[10.9 µM]	u	1%	13µM*
Cc1ccc(C(=O)COC(=O)c2cccs2)cc1	x	20µM*	x	-23%
O=C(O)C1CCCN1S(=O)(=O)c1cccc2cccnc12 (configuration not stated)	-4%	0%	4%	3%
Cc1cc(=O)n2[nH]c(-c3ccc(F)cc3)nc2n1	-81%	13µM*	u	10µM*
COc1ccc(OCC(O)Cn2c(=N)n(CCN3CCCCC3)c3ccccc32)cc1 (configuration not stated)	-23%	-28%	-1%	13µM*!
COC(=O)CCC(=O)Oc1ccc(OC(=O)CCC(=O)OC)cc1	5µM*	-8%	0%	2%
O=C1C2=C(Nc3cc([N+](=O)[O-])ccc3N2)O[C@@H]1c1ccc([C@H]2OC3=C(Nc4ccc([N+](=O)[O-])cc4N3)C2=O)cc1	-7%[10.9 µM]	5%[9.22 µM]	-2%[11.4 µM]	18%[9.22 µM]
C[C@H](C(=O)c1ccccc1)[C@@H](c1ccccc1)N1CCOCC1	x	0%[9.22 µM]	0%[11.4 µM]	6%[9.22 µM]
Cc1ccccc1Nc1c(-c2ccc(N3CCOCC3)cc2)nc2ccccn12	-10%[10.9 µM]	1µM*	u	1µM*
CCc1ccc(NC(=O)CSc2ccc(-c3sc(-c4ccccc4)nc3C)nn2)cc1	-10%[10.9 µM]	0%	u	-18%
CN1CCN(c2ncc3nc(-c4ccccc4)c(=O)n(CCC#N)c3n2)CC1	x	-10%	-2%[11.4 µM]	-8%
COc1ccc(C(=O)c2ccccc2O)c(O)c1	-14%	12%	0%[25.6 µM]	-3%
COc1ccccc1N1CCN(CC(O)COc2ccc(C)cc2C(C)(C)C)CC1 (configuration not stated)	-13%[10.9 µM]	-24%	u	25µM*
SMILES	Peg3 imprint	p53ts 32C kill	IkB sig inh	p53ts 39C tox
C=C1CC[C@@H](O)C/C1=C/C=C1\CCC[C@]2(C)[C@@H]1CC[C@H]2[C@@H](C)CCCC(C)C	x	x	2%[11.4 µM]	x
CCCCn1c(=O)c2[nH]c(C34CC5CC(CC3C5)C4)nc2n(CCCO)c1=O	-20%	x	x	x
COc1cc(NC(=O)CSc2ccc(-c3sc(-c4ccccc4)nc3C)nn2)cc(OC)c1	-19%[10.9 µM]	-2%	7%	-9%
Cc1ccc(C(=O)Nc2ccc3c(c2)nc2n3CCSC2)cc1	-39%	7.9µM*	u	u
COc1ccc(S(=O)(=O)N(CCO)c2ccccc2CN(C)CC=Cc2ccc(Cl)cc2)cc1	-31%	x	x	x
CCCCN(C)CCNC(=O)C1CCN(c2nc3ccc(CC)cc3s2)CC1	-9%[10.9 µM]	10µM*	u	16µM*
CC(C)c1ccc2oc(-c3ccc(N)cc3)nc2c1	-53%	6.3µM*	u	6.3µM*
CN(C)C1CCN(C(=O)c2ccc(-n3c(=O)c(=O)[nH]c4ccccc43)cc2)C1 (configuration not stated)	x	4%	x	5%
O=c1cc(-c2ccc(O)c(O)c2)oc2cc(O[C@@H]3O[C@@H](CO)[C@@H](O)[C@@H](O)[C@H]3O)cc(O)c12	x	x	1%[11.4 µM]	x
COc1ccc(C(=O)Nc2nnc(-c3ccccc3)o2)cc1OC	-15%	-10%	u	-25%
CCC(C(=O)Nc1ccc(C)c(Cl)c1)n1c(=O)c(-c2ccccc2NC(C)=O)nc2ccccc21 (configuration not stated)	8%[10.9 µM]	10%	2%	11%
CCCc1nc2ccccc2c(=O)n1/N=C/c1ccc(O)cc1O	-12%	6%	-3%	-5%
N#Cc1cc2c(nc1SCc1nc3ccccc3[nH]1)CCC2	-68%	4µM*	u	5µM*
CCC(C)S(=O)(=O)c1oc(-c2ccc(F)cc2)nc1S(=O)(=O)c1ccc(F)cc1 (configuration not stated)	-39%[10.9 µM]	4µM*	u	3.2µM*
CN(C)c1ccc(-c2nccc(NCc3cccs3)n2)cc1	-32%	7.9µM*	13%[11.4 µM]	5µM*
C/C(=N/O)c1ccc2cc(Br)c3ccccc3c2c1	-23%[10.9 µM]	0%[9.22 µM]	1%[11.4 µM]	-5%[9.22 µM]
Cc1nn(Cc2ccc(Cl)cc2)c(C)c1NC(=O)c1cc(-c2ccc3c(c2)OCO3)on1	-45%	u	13%	u
CCCCCCn1c(CN2CCC(C)CC2)nc2c1c(=O)n(C)c(=O)n2C	-15%	-17%	-2%	8%
Cc1cc(C(=O)CN2C(=O)c3ccccc3S2(=O)=O)c(C)n1-c1ccccc1	-61%	13µM*	u	7.9µM*
Cc1ccc2oc(-c3ccco3)nc2c1	-1%	-10%	-2%	-5%
COc1ccc(C(=O)Nc2ccc(OC)c(OC)c2)cc1	-54%	u	0%	u
c1ccc(CCc2nn3c(-c4ccncc4)nnc3s2)cc1	4%	24%	2%	35%
O=C(O)CCSc1nnc(-c2ccc(Cl)cc2Cl)o1	13%[10.9 µM]	13µM*	u	u
N#Cc1c(/N=C/c2cccs2)sc2c1CCCCC2	-56%	7.9µM*	6%	10µM*
CCC(=O)/C=C/C1C(C)=CCCC1(C)C (configuration not stated)	-3%	3%[1.84 µM]	2%	11%
O=C(CCCc1ccccc1)c1ccc2c(c1)OCCO2	x	7.9µM*	x	11µM*
CCn1c(SCc2ccccc2Cl)nc(=O)c2c(C(=O)OC)cc(C3CC3)nc21	1%[10.9 µM]	10%	u	13µM*
